The list is not random: actives were taken first. Their share in the collection is about 3.8%.
PAFAH1B3 inh – inhibitors of human PAFAH1B3; Q15102; recombinant PAFAH1B3, FP-rhodamine probe, fluorescence polarization; inhibition, % at 3.39 µM; actives 0.28% (n = 340,000);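 active = inhibition above the screen-wide average of all tested compounds plus 3 SD, cut at about 25% in these data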;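 note: 0% = enzyme with DMSO only and 100% = wells lacking PAFAH1B3 protein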
M18AAP inhibitor – blocks P. falciparum M18 aspartyl aminopeptidase | recombinant PfM18AAP, H-Glu-NHMec fluorogenic cleavage | inhibition, % at 7.35 µM | actives 1.2% (n = 290,000);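 active = inhibition above the campaign mean inhibition over all tested compounds plus 3 SD, cut at about 28% in these data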;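 note: 0% = plate median of test compound wells and 100% = 2 mM ZnCl2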
PAFAH2 inh – inhibitors of human PAFAH2; inhibition, % at 3.39 µM; AID 492956; Q99487; recombinant PAFAH2, FP-rhodamine activity probe, fluorescence polarization; actives 0.99% (n = 340,000);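 active = inhibition above the mean over all tested compounds plus 3 SD, cut at about 30% in these data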;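 note: inhibitors block probe labeling of enzyme so polarization drops; 0% = enzyme with DMSO and 100% = wells lacking PAFAH2 protein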
pPAFAH FP inh – inhibitors of human plasma PAF acetylhydrolase (pPAFAH). Q13093. recombinant pPAFAH, FP-rhodamine probe fluorescence polarization. inhibition, % at 3.39 µM. actives 1.5% (n = 330,000);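 active = inhibition above the mean inhibition across the screen plus 3 SD, cut at about 25% in these data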;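 note: inhibitors block binding of the rhodamine activity-based probe so polarization drops; 0% = enzyme with DMSO and 100% = wells lacking pPAFAH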
PAFAH1B2 inh – blocks human PAF acetylhydrolase 1b catalytic subunit 2; recombinant PAFAH1B2, FP-rhodamine activity probe, fluorescence polarization; P68402; inhibition, % at 3.39 µM; AID 492953; actives 1.2% (n = 340,000);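 active = inhibition above the mean of all tested compounds plus 3 SD, cut at about 24% in these data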;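 note: 0% = enzyme with DMSO and 100% = wells lacking PAFAH1B2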
DSG3 Ab inh – human desmoglein-3 autoantibody binding inhibition. DSG3-coupled beads, scFv-anti-DSG3-GFP binding, flow cytometry; stronger effect = lower value. binding (percent of control), % at 10 µM. actives 0.48% (n = 310,000). AID 588358;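 active = binding more than 3 SD below its plate's average and above zero; inconclusive = below that plate limit but binding exactly zero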;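 note: hits lower antibody fragment binding to DSG3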
Active calls of the source: *; ? = inconclusive; . = not tested or not shown.

SMILES	PAFAH1B3 inh	M18AAP inhibitor	PAFAH2 inh	pPAFAH FP inh	PAFAH1B2 inh	DSG3 Ab inh
Cc1ccc2c(c1C)NC(C(=O)O)C1CC=CC21 (centres undefined)	11.5	.	43.7*	64.6*	8.8	35.4*
Oc1c(Br)cc(Br)cc1/C=N/n1c(-c2ccccc2)n[nH]c1=S	7.2	14.9	-0.6	7.2	6.8	122.3
C=CCNC(=O)CSc1ccc(Cl)cc1	0.2	-1.6	-7.2	3.0	28.7*	103.5
N#Cc1c(Nc2cccc(F)c2)sc2c(O)cc(=O)[nH]c12	.	6.0	.	25.1*	.	.
CCOC(=O)NC1(Nc2ccc(Cl)cn2)Oc2ccccc2O1	.	56.7*	.	.	.	.
N#Cc1c(NC(=O)CCN2C(=O)c3ccccc3C2=O)oc(-c2ccccc2)c1-c1ccccc1	-2.0	-2.6	-26.1	7.9	5.9	101.4
COc1cc(/C=C/C(=O)O)ccc1OS(=O)(=O)c1c(C)c(C)cc(C)c1C	-3.8	.	7.7	6.7	25.8*	102.0
CC(C)C(NS(=O)(=O)c1cccc(C(F)(F)F)c1)C(=O)N1CCc2ccccc2C1 (centres undefined)	3.5	1.9	7.4	-2.7	25.8*	111.9
CC(=O)C(N=Nc1ccccc1)(Sc1nnc(-c2ccccc2)n1-c1ccccc1)C(=O)Nc1ccccc1 (centres undefined)	-5.3	0.3	-10.0	-0.2	26.3*	99.6
CN1C(=O)/C(=C/c2ccc(OCc3ccccc3F)cc2)N(C)C1=S	-0.5	1.4	0.8	1.1	2.6	109.4
O=C(CSc1nc2ccccc2n1-c1ccccc1)Nc1ncc(Cl)cc1Cl	3.9	-4.5	-8.6	26.6*	3.4	111.6
CCCc1nnc(NC(=O)C23CC4CC(CC(C4)C2)C3)s1	3.0	-4.5	3.5	.	24.6*	90.5
O=C(NCCc1c[nH]c2ccccc12)c1ccc([N+](=O)[O-])o1	.	.	.	.	.	98.0
CCCc1ccc(OCc2ccc(C(=O)N3CCSCC3)o2)cc1	8.6	1.6	-3.6	24.6*	0.8	93.8
CCN(CC)c1ccc(NC(=O)COC(=O)c2ccc3ccccc3n2)cc1	7.1	4.4	-3.9	25.5*	-5.0	.
N#Cc1nc(-c2ccc(OCc3ccccc3)cc2)oc1N1CCC(C(N)=O)CC1	-0.3	-5.2	-8.4	-4.4	1.7	65.6*
Cc1ccc(NC(=O)CNC(=O)c2ccc(OC(F)F)cc2)cc1S(=O)(=O)N1CCCCCC1	-4.5	.	0.7	.	-2.5	101.0
O=S(=O)(Oc1ccccc1N1CCCCC1)c1ccccc1	4.9	-2.6	7.4	-5.6	30.9*	115.8
Cc1cc(C)cc(NC(=O)CSc2nc(=O)n3cc(C)ccc3n2)c1	2.1	.	8.6	24.9*	4.0	100.5
Fc1cccc(Cl)c1CNCc1cccnc1	16.1	-6.0	2.5	-0.2	4.1	101.6
O=C(N/N=C/c1ccccn1)c1cccs1	9.4	0.6	0.8	-0.8	3.2	99.3
CC(=O)NC(C(=O)N1CCC(c2nc3ccccc3s2)CC1)C(C)C (centres undefined)	-0.3	-0.1	-6.2	-1.7	4.4	105.2
COc1cc(N)c(Cl)cc1C(=O)OCC(=O)N1CCCC1	1.8	-2.0	-4.1	3.4	2.2	94.3
COc1ccc(NC(=O)c2oc3ccccc3c2NC(=O)c2ccc(OC)c(OC)c2)c(OC)c1	3.3	.	-3.7	.	3.4	7.3*
Cc1ccc(/C=N/n2cc(-c3ccccc3)[nH]c2=S)s1	-3.8	52.6*	-2.0	6.7	8.0	95.7
SMILES	PAFAH1B3 inh	M18AAP inhibitor	PAFAH2 inh	pPAFAH FP inh	PAFAH1B2 inh	DSG3 Ab inh
COc1ccc(Cl)cc1NS(=O)(=O)c1ccc(S(=O)(=O)N2CCCC2)cc1	1.5	-1.1	-7.2	1.8	25.1*	102.4
O=C(COC(=O)/C=C/c1ccc2c(c1)OCO2)NCc1ccc(F)cc1	.	.	.	.	.	97.6
NC(=O)CC(NC(=O)Cc1cccc2ccccc12)c1ccc(NCCCN2CCCC2=O)c([N+](=O)[O-])c1 (centres undefined)	-5.6	2.1	7.7	-1.2	-3.0	102.2
COCCN(CCOC)S(=O)(=O)c1ccc(NC(=O)c2cnccn2)cc1	9.2	-7.8	-7.9	-1.9	5.5	108.9
O=C(COC(=O)c1ccc[nH]c1=O)NCCc1ccc(Cl)cc1Cl	9.6	2.4	2.3	4.1	12.4	91.8
N#Cc1ccccc1NC(=O)CSc1nnc(-c2ccc(F)cc2)n1-c1ccccc1	-0.1	-0.4	-4.0	.	25.7*	107.0

Source: PubChem (several laboratories)
